# From PubChem BioAssay
# nsP2pro primary: blocks chikungunya virus nsP2 protease peptide cleavage. actives 1.1% (n = 31,000). Potency, µM (highest dose often 24.9 µM), for the others: at the highest dose activity change, negative = inhibition, most hits filed as inhibitors. FRET peptide cleavage, nsP2pro, fluorescence 1 h; also: nearly all actives have a fitted effect of over 60% in size
#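 Enzyme 150 nM, substrate 2.5 uM (both final); Tris-HCl 10 mM pH 8.0 + 0.01% Tween 20; cpd up to 25 uM, 7 pts; 15 min preinc., 1 h RT; fluorescence ex 525/em 598.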
# nsP2 cell sec: secondary cell-based test for CHIKV nsP2 protease inhibitors. shares compounds with nsP2pro primary. cell-based CHIKV nsP2 protease reporter assay. Potency, µM (top dose mostly 51.1 µM), inactives show top-dose activity change, negative = inhibition, hits mostly inhibitors. actives 10% (n = 450). AID 1964100; also: nearly all actives have a fitted effect of over 70% in size
# Target sequence (Q8JUX6 220-798 limits assumed): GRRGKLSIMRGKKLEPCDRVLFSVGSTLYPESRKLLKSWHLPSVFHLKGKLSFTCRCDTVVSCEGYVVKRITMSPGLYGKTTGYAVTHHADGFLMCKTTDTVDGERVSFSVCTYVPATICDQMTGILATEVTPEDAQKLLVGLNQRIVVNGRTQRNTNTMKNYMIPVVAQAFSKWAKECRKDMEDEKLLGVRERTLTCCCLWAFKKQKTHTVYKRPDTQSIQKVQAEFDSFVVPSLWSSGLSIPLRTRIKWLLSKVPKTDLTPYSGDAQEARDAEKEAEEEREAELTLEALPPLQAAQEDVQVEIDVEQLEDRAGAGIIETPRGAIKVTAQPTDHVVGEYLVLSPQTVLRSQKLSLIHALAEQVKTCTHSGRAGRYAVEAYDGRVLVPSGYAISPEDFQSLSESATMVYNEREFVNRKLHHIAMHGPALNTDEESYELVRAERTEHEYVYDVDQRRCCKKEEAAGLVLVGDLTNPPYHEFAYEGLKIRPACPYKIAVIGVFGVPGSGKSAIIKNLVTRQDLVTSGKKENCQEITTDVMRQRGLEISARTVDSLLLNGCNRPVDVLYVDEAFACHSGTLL
# NSP2 full ctr: selectivity test for CHIKV nsP2 protease inhibitors: full-length NSP2; Full-length CHIKV NSP2 protease enzymatic counterscreen; AID 1964101; actives 39% (n = 410); shares compounds with nsP2pro primary; Potency, µM (titrated, usually from 50.7 µM), for the others: at the top dose activity change, negative = inhibition, actives largely listed as inhibitors; also: nearly all actives have a fitted effect of over 65% in size
# Furin counter: human furin inhibition, counterscreen for nsP2pro inhibitors | shares compounds with nsP2pro primary | Recombinant human furin enzymatic counterscreen, fluorogenic substrate | Potency, µM (top dose mostly 50.6 µM), inactives show top-dose activity change, negative = inhibition, hits mostly inhibitors | actives 6% (n = 410)
# NS23 peptide cs: selectivity test for CHIKV nsP2 protease inhibitors: endogenous NS2/3 peptide. Potency, µM (top dose mostly 51 µM), for the others: at the highest dose activity change, negative = inhibition, usual class: inhibitors. AID 1964103. shares compounds with nsP2pro primary. actives 34% (n = 410). Purified CHIKV nsP2 protease, endogenous NS2/3 peptide cleavage; also: nearly all actives have a fitted effect of over 55% in size
# Papain counter: papain protease inhibition, counterscreen for nsP2pro inhibitors; Potency, µM (highest dose often 51 µM), without a hit: at the top dose activity change, negative = inhibition, actives largely listed as inhibitors; AID 1964104; shares compounds with nsP2pro primary; actives 5% (n = 410); purified papain protease activity, enzymatic inhibition
# nsP2pro confirm: confirmation of CHIKV nsP2 protease inhibitors | shares compounds with nsP2pro primary | Potency, µM (titrated, usually from 25.5 µM), inactives show top-dose activity change, negative = inhibition, most hits filed as inhibitors | AID 1964105 | CHIKV nsP2 protease enzymatic activity, qHTS | actives 43% (n = 410); also: nearly all actives have a fitted effect of over 75% in size
# HCV NS3 4A cs: inhibits HCV NS3/4A protease in an nsP2pro selectivity counterscreen | shares compounds with nsP2pro primary | HCV NS3/4A protease biochemical counterscreen | Potency, µM (highest dose often 50.9 µM), usual class: inhibitors | actives 20% (n = 410) | AID 1964106; also: nearly all actives have a fitted effect of over 55% in size
# The depositor's hits bear a star; i = inactive; ? = inconclusive; ! = repeats disagree; [ ] = another dose, or the depositor's remark. The sample as a whole holds a higher share of hits than the screen did. Calls follow the shape of the full dose curve. % is scaled to controls: 0 for no effect and ±100 for the full control effect; potency is read from the fitted curve at half-maximal effect.
SMILES,nsP2pro primary,others
CC(=O)N1CC2(CCCN(C3CCCCC3)C2)Cc2ccccc21 (stereo not given),-14.2%,
CCn1cc(CN2CC(Oc3ccc(-c4noc(-c5cccnc5)n4)cc3)C2)cn1,i,
O=C(Cn1nc(-c2ccc(F)cc2)ccc1=O)NCCc1ccccc1,1.4%,
C[C@@H]1C[C@@H](O)[C@@]23CO[C@]2(CO)CCC[C@@H]3[C@@]12C[C@@H](c1ccoc1)OC2=O,?,nsP2 cell sec=-6.5%[33.5 µM];NSP2 full ctr=-0.6%[33.5 µM];Furin counter=7.3%[33.5 µM];NS23 peptide cs=-5.4%[33.5 µM];Papain counter=-6.0%[33.5 µM];nsP2pro confirm=-20.9%[16.7 µM];HCV NS3 4A cs=i
COc1cccc(CNc2ccc(S(=O)(=O)Nc3cccc(N4CCNCC4)c3)cc2)c1O,-19.0%,
O=C1NC(=NC2CCCCC2)C2(CCN(CC3CCCCC3)C2)N1c1cccnc1 (stereo not given),-14.7%,
CCCCCCCCn1cc(CC(N)=O)c2cc(-c3cccc(C)c3)ccc21,7.5%,
Cc1cc(-c2nnc3n2CCCCC3)c(C)n1-c1ccc(C#N)cc1,i,
Cc1ccc(S(=O)(=O)Nc2cnccc2C(=O)Nc2nc(-c3ccc(Cl)c(Cl)c3)cs2)cc1,i,
COc1ccc(C(=O)NCC(c2ccco2)S(=O)(=O)c2cccs2)cc1OC (stereo not given),-17.5%,
Cc1ccccc1C(=O)Nc1ccc(NC(=O)c2cccs2)cc1,18.0%,
CCN1CCN(C(=O)C2Cn3cccc3C(=O)N2C)CC1 (stereo not given),-3.5%,
COC(=O)Nc1c(N)nc(-c2nn(Cc3ccccc3F)c3ncc(F)cc23)nc1N,3.1%,
Cc1ccc(C)c(NC(=O)Cn2c(=O)ccc3cc(S(=O)(=O)N4CCCC4)ccc32)c1,-20.2%,
COc1ccc(CNC(=O)[C@@H]2CCC[C@@H](NCc3cccnc3)CN(C)C(=O)C2)cc1,1.9%[39.2 µM],
CN(C)C[C@@H]1CN(Cc2ccccn2)C[C@H]1NC(=O)c1n[nH]c2ccccc12,i,
FC(F)(F)c1cccc(N2CCN(C(=S)Nc3nccc4cccnc34)CC2)c1,i,
COC(=O)C12CCC(C)C(C)C1C1=CCC3C4(C)CCC(OC(C)=O)C(C)(C)C4CCC3(C)C1(C)CC2 (stereo not given),0.4%[10 µM],
Cc1ccc(S(=O)(=O)Nc2ccc(C(=O)Nc3nc(-c4ccc(Cl)cc4)cs3)cc2)cc1,-3.6%,
Cc1nn(CCC#N)c(C)c1[C@@H]1C=C[C@@H](NC(=O)c2cccs2)C1,?,nsP2 cell sec=3.5%
Cn1nnnc1SCC1=C(C(=O)O)N2C(=O)[C@H](NC(=O)C(O)c3ccccc3)C2SC1 (stereo not given in full),-18.8%,
COc1ccc(NC(=O)CNS(=O)(=O)c2cccs2)c(OC)c1,-16.4%,
CC(C)=CCC[C@](C)(O)[C@H]1CC[C@]2(C)[C@@H]1[C@H](O)C[C@@H]1[C@@]3(C)CC[C@H](O)C(C)(C)[C@@H]3CC[C@]12C,-27.1%,
C[S+](=O)([O-])N1CC2(CCCCN2Cc2ccccn2)Cc2ccccc21 (stereo not given),i,
O=C(Cc1cccc(Cl)c1)NC1CCN(Cc2ccc(-c3ccsc3)cc2)C1 (stereo not given),2.2%,
SMILES,nsP2pro primary,others
Cc1cc(OCCN(C)C)c(C)c2c1CC[C@@H]([C@H](C)C(=O)NCc1cccs1)C2,37.2%[39.2 µM],
O=C(O)c1ccc(-c2ccc3ncnc(NCC4CCCO4)c3c2)o1 (stereo not given),4.3%,
CC(C)c1ccc(=O)n(CC(=O)NCCc2ccccc2)n1,i,
CCN1CCN(CC(O)COc2cccc(CNCc3cnn(CC)c3)c2)CC1 (stereo not given),i,
COc1ccccc1C(=O)Nc1ccc(NC(=O)c2cccs2)cc1,-7.5%,
O=C(Nc1ccc(N2CCN(c3ccc(F)cc3)CC2)c(C(=O)O)c1)c1cccs1,?,nsP2 cell sec=35.8%;NSP2 full ctr=5.17µM*;Furin counter=-17.3%;NS23 peptide cs=13µM*;Papain counter=-3.0%;nsP2pro confirm=7.98µM*;HCV NS3 4A cs=4.11µM*
COc1ccc(C(C)NC(=O)c2ccc(Cn3ccn4nc5c(c4c3=O)CCCC5)cc2)cc1OC (stereo not given),3.9%,
Cc1ccc(OCCn2c(CCNC(=O)c3ccccc3N)nc3ccccc32)cc1,4.47µM*,nsP2 cell sec=138.1%;NSP2 full ctr=0.517µM*;Furin counter=20.6µM*;NS23 peptide cs=1.63µM*;Papain counter=-23.0%;nsP2pro confirm=1µM*;HCV NS3 4A cs=0.517µM*
Nc1c(Br)cc(Br)cc1CNC1CCC(O)CC1 (stereo not given),7.1%,
O=c1oc2c3c(ccc2c2ccccc12)OCN(Cc1ccc(Cl)cc1)C3,?,nsP2 cell sec=206.0%;NSP2 full ctr=?;Furin counter=?;NS23 peptide cs=?;Papain counter=-3.8%;nsP2pro confirm=4.49µM*;HCV NS3 4A cs=i
Cc1cccc(N2CCN(C(c3ccccc3)c3nnc(-c4ccccc4F)o3)CC2)c1C (stereo not given),-3.1%,
S=C(NC1CCCCC1)N[C@H]1CO[C@H]2[C@@H]1OC[C@@H]2n1nnnc1Oc1ccc(-n2ccnc2)cc1,40.2%,
O=[N+]([O-])c1ccc(S(=O)(=O)c2ccc(Cl)cc2)nc1,0.316µM*,nsP2 cell sec=2.06µM*;NSP2 full ctr=0.73µM*;Furin counter=16.3µM*;NS23 peptide cs=1.83µM*;Papain counter=-10.5%;nsP2pro confirm=0.449µM*;HCV NS3 4A cs=5.17µM*
CC(=O)OCC1=C(C(=O)O)N2C(=O)[C@@H](NC(=O)[C@H](N)c3ccccc3)[C@H]2SC1,-18.6%,
O=C(/C=C/c1ccco1)Nc1ccc(F)cc1,6.31µM*,nsP2 cell sec=-20.0%
CCn1c(=O)cc(OCC(=O)NCc2ccccc2OC)c2ccccc21,-7.5%,
COC(=O)C1=COC(OC2OC(CO)C(O)C(O)C2O)C2C(C)CC(=O)C12O (stereo not given),-13.8%[10 µM],
CCc1noc(-c2cn(C3CCN(C(=O)Cc4cccc(OC)c4)CC3)nn2)n1,0.8%,
CCN1CCN(c2ncc3c(n2)CCN(Cc2sccc2C)C3)CC1,7.3%,nsP2 cell sec=?;NSP2 full ctr=11.6µM*;Furin counter=-8.5%;NS23 peptide cs=?;Papain counter=-3.6%;nsP2pro confirm=?;HCV NS3 4A cs=6.51µM*
CCCCOC(=O)C(=O)Nc1cccc(-c2nn[nH]n2)c1,-1.3%,
CC(C)(C)CNc1ncnc2ccc(-c3ccc(C(=O)O)o3)cc12,i,
O=C(O)Cc1ccc(O)c(O)c1,?,nsP2 cell sec=-3.4%;NSP2 full ctr=-23.0%;Furin counter=-4.9%;NS23 peptide cs=?;Papain counter=-6.5%;nsP2pro confirm=8.96µM*;HCV NS3 4A cs=8.19µM*
COc1ccc(CCNC(=O)C(C)C2CCOCC2)cc1OC (stereo not given),-1.1%,
